# According to PubChem BioAssay:
# “And” between values parts separate entries of the source, which are not always exact repeats. Identical values can stand only once. Records with an inconclusive call do not appear. The source made the active and inactive calls. Unless noted, the rule behind the calls is not given here.
# How the values were obtained:
# [1] = compounds altering viability of human ES cells (AID 493140); details: human embryonic stem cell survival screen; stronger effect = higher value;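 note: cells exposed to compounds for four days before counting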
# [2] = liver-stage malaria parasite load reduction – cell-based, known kinase inhibitor set, luminescence, hepatoma host viability (AID 624392); details: Plasmodium liver stage in hepatoma cells, luciferase luminescence, concentration not given here; liver cell % of control: measured here: host liver cell viability; parasite % of control: stronger effect = lower value;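 note: infected cells incubated roughly two days before readout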
# [3] = molecular target: Mitogen-activated protein kinase 7 (Homo sapiens) (UniProt Q13164); assay: Gal4-ERK5 driven luciferase induction – cell-based, HTS, primary screen (AID 1508626;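 active = luciferase signal above three times the same-plate solvent-only control wells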;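 note: luciferase driven by Gal4-ERK5 fusion binding five Gal4 sites before minimal TATA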); details: HeLa Gal4-ERK5 transactivation, 18 h, at 5 µM, stronger effect = higher value
# Sequence of Mitogen-activated protein kinase 7 (Homo sapiens) (Q13164 whole entry, looked up, the tested form may be a part): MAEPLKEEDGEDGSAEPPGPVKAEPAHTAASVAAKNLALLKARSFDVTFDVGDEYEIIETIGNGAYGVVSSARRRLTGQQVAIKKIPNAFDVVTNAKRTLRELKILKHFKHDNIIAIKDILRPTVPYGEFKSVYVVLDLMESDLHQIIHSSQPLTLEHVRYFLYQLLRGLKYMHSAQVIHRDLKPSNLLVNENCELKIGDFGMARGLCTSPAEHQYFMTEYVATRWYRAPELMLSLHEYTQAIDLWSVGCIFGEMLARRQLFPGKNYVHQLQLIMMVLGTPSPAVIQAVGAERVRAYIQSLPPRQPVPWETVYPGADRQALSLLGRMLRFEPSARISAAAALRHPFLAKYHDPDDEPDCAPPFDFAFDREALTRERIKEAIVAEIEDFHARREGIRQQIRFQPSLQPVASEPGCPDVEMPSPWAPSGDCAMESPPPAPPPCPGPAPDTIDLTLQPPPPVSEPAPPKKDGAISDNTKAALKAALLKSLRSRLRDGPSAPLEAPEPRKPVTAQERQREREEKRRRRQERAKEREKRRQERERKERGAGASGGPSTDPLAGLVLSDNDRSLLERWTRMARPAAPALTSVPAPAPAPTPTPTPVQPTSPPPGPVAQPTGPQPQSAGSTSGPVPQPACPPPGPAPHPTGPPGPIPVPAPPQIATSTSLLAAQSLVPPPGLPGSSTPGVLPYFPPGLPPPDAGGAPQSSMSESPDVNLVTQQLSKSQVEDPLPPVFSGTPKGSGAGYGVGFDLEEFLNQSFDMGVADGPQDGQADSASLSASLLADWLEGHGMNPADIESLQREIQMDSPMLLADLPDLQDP
# [4] = chitosan synthesis blockers in C. neoformans – flow cytometry, Cibacron Brilliant Red staining (AID 1347148); details: Cryptococcus neoformans chitosan, stronger effect = lower value; at 10 µM unless noted;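 note: compound exposure lasted three days at 37 degrees C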
# [5] = growth inhibition, single agents and combos, LFS_MB_2R, cell-based, cisplatin combos, synergistic combos for chromothripsis tumors (AID 1671457; in the data active = inhibition above about 80%;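 note: cells exposed to compound for four days before readout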); details: LFS_MB_2R medulloblastoma cells, stronger effect = higher value
# [6] = UWB1.289_BRCA1 ovarian cancer growth, cell-based, BGB or cisplatin combinations (AID 1671459; in the data active = inhibition above about 80%); details: UWB1.289 BRCA1 ovarian carcinoma, drug combinations, stronger effect = higher value
# [7] = drug combination toxicity in non-malignant astrocytes – cell-based, BGB or cisplatin IC20 combos, cytotoxicity control for chromothriptic childhood tumor combination screen (AID 1671460; in the data active = inhibition above about 80%;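 note: cells exposed to compounds for 96 hours before viability readout; 0% = vehicle and 100% = killing control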); details: Human astrocytes, viability inhibition, drug combinations, at 0.5 µM, stronger effect = higher value
# [8] = molecular target: ATP-dependent translocase ABCB1 (Homo sapiens) (UniProt P08183); assay: P-glycoprotein substrate transport blockade – cell-based (AID 377; in the data active = fluorescence slope change above about 50%); details: MDR1-expressing cells, fluorescent substrate accumulation slope; stronger effect = higher value; concentration not given here
# Sequence of ATP-dependent translocase ABCB1 (Homo sapiens) (P08183 whole entry, looked up): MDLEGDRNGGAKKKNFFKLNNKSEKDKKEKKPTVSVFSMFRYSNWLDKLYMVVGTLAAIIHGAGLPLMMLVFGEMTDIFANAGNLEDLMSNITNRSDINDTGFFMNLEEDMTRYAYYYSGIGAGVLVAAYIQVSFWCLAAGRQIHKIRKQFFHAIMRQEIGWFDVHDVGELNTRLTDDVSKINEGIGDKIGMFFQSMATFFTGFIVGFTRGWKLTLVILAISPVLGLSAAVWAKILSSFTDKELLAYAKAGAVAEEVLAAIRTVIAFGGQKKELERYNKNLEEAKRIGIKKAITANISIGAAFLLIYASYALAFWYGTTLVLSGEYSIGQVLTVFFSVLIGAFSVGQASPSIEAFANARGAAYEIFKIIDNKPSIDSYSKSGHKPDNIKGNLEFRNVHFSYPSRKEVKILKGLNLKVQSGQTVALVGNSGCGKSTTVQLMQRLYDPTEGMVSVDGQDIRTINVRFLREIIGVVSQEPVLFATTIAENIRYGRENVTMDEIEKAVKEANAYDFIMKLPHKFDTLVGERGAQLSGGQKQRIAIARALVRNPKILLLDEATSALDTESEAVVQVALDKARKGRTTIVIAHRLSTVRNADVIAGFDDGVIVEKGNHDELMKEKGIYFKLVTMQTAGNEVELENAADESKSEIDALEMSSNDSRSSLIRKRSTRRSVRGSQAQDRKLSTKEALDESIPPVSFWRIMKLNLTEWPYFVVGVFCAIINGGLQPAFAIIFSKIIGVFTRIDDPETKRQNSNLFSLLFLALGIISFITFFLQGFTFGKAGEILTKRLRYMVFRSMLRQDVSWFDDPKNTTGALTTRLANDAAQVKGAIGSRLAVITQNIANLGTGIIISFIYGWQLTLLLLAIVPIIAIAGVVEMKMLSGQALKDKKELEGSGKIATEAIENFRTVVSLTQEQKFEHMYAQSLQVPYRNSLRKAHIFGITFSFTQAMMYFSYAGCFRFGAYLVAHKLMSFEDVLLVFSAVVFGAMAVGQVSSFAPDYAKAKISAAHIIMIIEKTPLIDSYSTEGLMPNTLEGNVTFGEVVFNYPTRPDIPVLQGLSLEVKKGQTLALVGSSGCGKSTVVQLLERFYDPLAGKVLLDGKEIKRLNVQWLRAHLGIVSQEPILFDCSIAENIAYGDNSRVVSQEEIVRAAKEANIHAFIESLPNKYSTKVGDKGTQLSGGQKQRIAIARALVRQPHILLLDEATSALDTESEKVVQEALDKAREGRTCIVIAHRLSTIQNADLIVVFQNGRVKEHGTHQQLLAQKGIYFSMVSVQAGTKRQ
# [9] = measured here: combination with cisplatin, at 0.5 µM
# [10] = measured here: combination with cisplatin, at 5 µM
# [11] = BGB combination, concentration series, at 5 µM
# [12] = cisplatin combination, concentration series, at 5 µM
# [13] = measured here: combo with BGB IC20
# [14] = measured here: combo with cisplatin IC20
compound,measurement,setting,value
CN1CCCN=C1/C=C/c1cccs1,survival,[1],25.8 (inactive)
C=CC(=O)Nc1cc2c(Nc3ccc(F)c(Cl)c3)ncnc2cc1OCCCN1CCOCC1,liver cell % of control,[2],85.5% and 77.3% and 90.4%
same,parasite % of control,[2],36.7% (inactive) and 39.4% (inactive) and 33.2% (inactive)
NC(=O)c1ncn([C@@H]2O[C@H](CO)[C@@H](O)[C@H]2O)c1N,luciferase signal,[3],16 AU (inactive)
Cc1ccc(Nc2nccc(N(C)c3ccc4c(C)n(C)nc4c3)n2)cc1S(N)(=O)=O,liver cell % of control,[2],87.8% and 92.8% and 108%
same,parasite % of control,[2],30.2% (inactive) and 10.9% (inactive) and 16.3% (inactive)
N=C(N)c1ccc2cc(OC(=O)c3ccc(N=C(N)N)cc3)ccc2c1,fold fluorescence,[4],12.2 [at 143.9 µM] (inactive)
CC1=C(C)C(=O)C(CCCCC#CCCCC#CCO)=C(C)C1=O,fold fluorescence,[4],9.55 [at 153.2 µM] (inactive)
C#Cc1cccc(Nc2ncnc3cc(OCCOC)c(OCCOC)cc23)c1,liver cell % of control,[2],94.7% and 95% and 97.1%
same,parasite % of control,[2],281% (inactive) and 87% (inactive) and 63.1% (inactive)
CCOC(=O)Nc1ccc(NCc2ccc(F)cc2)nc1N,inhibition,[5]; at 0.5 µM,-26.1% (inactive)
same,inhibition,[5]; [9],-30.1%
same,inhibition,[5]; [10],-38%
same,inhibition,[6]; [11],-6.96%
same,inhibition,[6]; at 0.5 µM,-1.39% (inactive)
same,inhibition,[6]; [12],8.03%
same,inhibition,[7],3.76% (inactive)
same,inhibition,[7]; [13],6.16%
same,inhibition,[7]; [14],13.9%
C[C@@H]1C[C@H]2[C@@H]3CCC4=CC(=O)C=C[C@]4(C)[C@@]3(Cl)[C@@H](O)C[C@]2(C)[C@@]1(OC(=O)c1ccco1)C(=O)CCl,fluorescence slope change,[8],21.4% (inactive)
same,survival,[1],4.67 (inactive)
O=c1[nH]c(=O)n([C@H]2C[C@H](O)[C@@H](CO)O2)cc1C(F)(F)F,luciferase signal,[3],36 AU (inactive)
same,inhibition,[5]; at 0.5 µM,-13.5% (inactive)
same,inhibition,[5]; [9],-15.3%
same,inhibition,[5]; [10],-85.8%
same,inhibition,[6]; [11],3.66%
same,inhibition,[6]; at 0.5 µM,-12.4% (inactive)
same,inhibition,[6]; [12],9.54%
same,inhibition,[7],-1.16% (inactive)
same,inhibition,[7]; [13],5.49%
same,inhibition,[7]; [14],-19.9%
CCCCCCCCCCCCCCC[C@H](O)[C@@H](N)CO,survival,[1],80 (inactive)
same,fold fluorescence,[4],7.01 (inactive)
OCCN1CCN(CC/C=C2/c3ccccc3Sc3ccc(C(F)(F)F)cc32)CC1,fluorescence slope change,[8],77.6% (active)
same,survival,[1],3.17 (inactive)
O=c1[nH]c(=O)n([C@H]2C[C@H](O)[C@@H](CO)O2)cc1Br,inhibition,[5]; at 0.5 µM,-21.2% (inactive)
same,inhibition,[5]; [9],-22.2%
same,inhibition,[5]; [10],-17.4%
same,inhibition,[6]; [11],35.6%
same,inhibition,[6]; at 0.5 µM,9.43% (inactive)
same,inhibition,[6]; [12],29%
same,inhibition,[7],11% (inactive)
same,inhibition,[7]; [13],6.3%
same,inhibition,[7]; [14],12.5%
C(=C\c1ccccc1)/CN1CCN(C(c2ccccc2)c2ccccc2)CC1,fluorescence slope change,[8],102% (active)
same,survival,[1],11.3 (inactive)
CC(=O)Oc1cc(C(F)(F)F)ccc1C(=O)O,survival,[1],9.25 (inactive)
CCN[C@H]1CN(CCCOC)S(=O)(=O)c2sc(S(N)(=O)=O)cc21,survival,[1],9.25 (inactive)
